Laboratory results taken from PubChem BioAssay AID1852 (Sanford-Burnham Center for Chemical Genomics, 2009).
The whole screen tested about 2,500 compounds, of which about 1,100 (44%) were called active.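 The calls were made as follows: active = inhibition above 50% at 4 µM in the single-point screen; inactive = inhibition of 50% or less.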 The set was probably picked from earlier hits. Some of the results follow.

assay: TNF-a-driven NF-kB reporter inhibitors, primary screen, selectivity assay for NOD1/NOD2 signaling inhibitor project, cell-based, HEK293T NF-kB-Luc, luminescence (AID 1852); conditions: TNF-a induced, 14 h, at 4 µM, stronger effect = higher value

inhibition, active:
Cc1ccc(N(C(=O)CCl)C(C(=O)NC2CCCCC2)c2cccnc2)cc1C (stereo not drawn) 79.9%, CC1Cc2ccccc2N1S(=O)(=O)c1cccc(C(=O)N2CCN(c3ncccn3)CC2)c1 (stereo not drawn) 58.4%, CCC(=O)Nc1cccc(C(=O)/C=C/c2cc(Br)ccc2OC)c1 77.3%, COc1cc(/C=C2\CC(C(C)(C)C)C/C(=C\c3cc(OC)c(OC)c(OC)c3)C2=O)cc(OC)c1OC (stereo not drawn) 87.2%, Cc1ccc(NC(=O)C2CCCN(c3ncnc4c3nc3n4CCCCC3)C2)nc1 (stereo not drawn) 92.6%, Cc1c(C(C)NC(=O)c2cc(COc3cccc4cnccc34)on2)cnn1C (stereo not drawn) 53.8%, O=C(O)c1cccc(N/N=C/c2cccc3ccccc23)c1 54.1%, CC(=O)NC(c1ccc2ccccc2c1)c1ccc2cccnc2c1O (stereo not drawn) 75.2%, COc1cc(OC)c(OC)cc1/C=C/C(=O)c1ccc(NS(=O)(=O)c2ccc(C)cc2)cc1 70.3%, COc1ccc(NC(=O)/C(Cl)=C(/Cl)S(=O)Cc2ccc(C)cc2)cn1 (stereo not drawn) 105%, CCc1ccc(S(=O)(=O)/N=C2\C=C(Nc3ccc(O)cc3)C(=O)c3ccccc32)cc1 106%, COC(=O)c1ccccc1NC1=C/C(=N\S(=O)(=O)c2ccc(C(=O)O)cc2)c2ccccc2C1=O 106%, N=C1SCC(=O)N1c1ncc(Cc2ccccc2Cl)s1 97.5%, COc1cccc(CN(C)C(=O)CNC(=O)c2ccc(-c3ccccc3)cc2)c1OC 57%, COc1cccc(N=Nc2ccc3cccnc3c2O)c1 54.2%, O=S(=O)(Nc1nc2ccccc2nc1N1CCN(c2ccccc2F)CC1)c1ccc(Cl)cc1 86.2%, Cc1ccc(-n2nc3c(=O)n(CC(=O)NC(C)CCc4ccccc4)nc(C)c3c2C)cc1 (stereo not drawn) 50%, COc1cccc(/C=N/NC(=O)c2ccc(-c3ccccc3)cc2)c1O 70%, COc1ccc2[nH]c(=O)c(CN(Cc3cccnc3)S(=O)(=O)c3ccccc3F)cc2c1 50.9%, O=C(Oc1c(Cl)cc(Cl)c2cccnc12)c1ccco1 106%, COc1ccc2[nH]c(=O)c3c(c2c1)OC(C)(C)C=C3 74.7%, Cn1nccc1C(=O)NC1CCCc2c1cnn2-c1ccc(C(C)(C)C)cc1 (stereo not drawn) 72.8%, O=C(O)CCC(=O)c1ccc2ccc3cccc4ccc1c2c34 50%, O=C(NC(=S)N1CCN(c2ccc(Cl)cc2[N+](=O)[O-])CC1)c1cccs1 53.9%, Cc1cc(C(=O)CSc2nc3ccccc3c(=O)n2C)c(C)n1CC1CCCO1 (stereo not drawn) 65.9%, CC1CCc2nc(N)c(C#N)c(-c3cccnc3)c2C1 (stereo not drawn) 85.3%, CC1=C(C(=O)OCc2ccc3c(c2)OCO3)C(c2ccc(O)c([N+](=O)[O-])c2)NC(=O)N1 (stereo not drawn) 58%, Cc1cc(C(=O)Nc2ccc(Cl)cc2)c(C)n1-c1ccccc1 56.3%, O=C1c2ccccc2S(=O)(=O)N1Cc1nc2ccccc2s1 53.2%, O=[N+]([O-])c1ccc(/C=N/N=C/c2ccc([N+](=O)[O-])o2)o1 83%, Cc1ccc(/C=C2\SC(=S)N(CCCC(=O)NNC(=O)c3ccccc3O)C2=O)cc1 67.9%, CCc1ccc(CN(C)C(=O)c2cc(COc3cccc4cnccc34)on2)cc1 80%, Cc1c(C)c2ccc(OCC(=O)Nc3ccccn3)c(C)c2oc1=O 76.2%, O=[N+]([O-])c1ccc(Oc2ccc(F)cc2Br)c2ccncc12 66.6%, Brc1ccc2ncnc(NCc3ccco3)c2c1 60.4%, COc1ccc(Cn2c(O)c(C=Nc3ccccc3C(=O)O)c3ccccc3c2=O)cc1 69.6%, CC(C)(C)c1cc(NC(=O)CCl)n(-c2ccccc2)n1 52.2%, CC(Nc1ncnc2ccccc12)c1ccccc1 (stereo not drawn) 83.3%

inhibition, inactive:
Cc1nc2c(-c3ccc(F)cc3)cnn2c(N)c1-c1ccccc1 -226%, Cc1nc2ccc(NC(=O)CCS(=O)(=O)c3ccccc3)cc2s1 -1.1%, CCC(Cc1ccccc1)NS(=O)(=O)c1ccc2c(c1)NC(=O)C(C)S2 (stereo not drawn) -1.2%, Cc1nc(Nc2cnc(/C=C/c3cc(C(=O)Nc4cccc(C(F)(F)F)c4)ccc3C)cn2)cc(N2CCNCC2)n1 -21.5%, COc1ccc(-n2nc3c(c2NC(=O)CCl)CSC3)cc1 -4.5%, COc1cccc(/C=N/NC(=O)c2c(C)nc3ccc(Cl)cn23)c1O 46.8%, O=C(Nc1ccccn1)c1ccc(-c2ccccc2)cc1 -197%, Cc1nc2ccc(NS(=O)(=O)c3ccc(C)c(C)c3)cc2s1 48.4%, CC(C(=O)Nc1cccc([N+](=O)[O-])c1)N(c1ccccc1)S(C)(=O)=O (stereo not drawn) -12.9%, O=C1S/C(=C\c2ccc(O)c([N+](=O)[O-])c2)C(=O)N1Cc1cccc([N+](=O)[O-])c1 19.6%, O=c1nc(/C=C/c2ccccc2C(F)(F)F)cc(C(F)(F)F)[nH]1 -14.4%, COc1ccccc1Nc1nc(NCC2CCCO2)c2ccccc2n1 (stereo not drawn) 39.1%, CC1=NN(c2ccc(Cl)cc2)C(=O)C1C(c1ccccc1O)c1c(C)[nH]n(-c2ccc(Cl)cc2)c1=O (stereo not drawn) -30.7%, Cn1nnnc1Sc1ncnc2scc(-c3ccccc3)c12 22.8%, Cc1ccc(NC(=S)NC(=O)c2ccc(F)cc2)cc1S(=O)(=O)Nc1cccc(Cl)c1 32.5%, COc1ccc(C(C(=O)NC2CCCCC2)N(C(=O)CCl)c2ccc(Cl)cc2)cc1 (stereo not drawn) 20.4%, CN(Cc1ccc(Cl)cc1)C(=O)CCl 9.6%, O=C(Nc1cc(C(F)(F)F)cc(C(F)(F)F)c1)Nc1cnn(-c2ccc([N+](=O)[O-])cc2)c1C(F)(F)F 48.5%, O=C1C=C(c2ccccc2)C[C@H](c2cccs2)[C@H]1n1nnc([N+](=O)[O-])n1 35.8%, Cc1nc([N+](=O)[O-])c(Br)n1Cc1ccc(Cl)c(Cl)c1 7.2%, C(=N\c1ncnc2sccc12)/NOCc1ccccc1 28.6%, O=C(N/C(=C/c1ccc([N+](=O)[O-])cc1)C(=O)N1CCOCC1)c1ccco1 14%, Oc1cc2c(cc1C(c1ccc(Cl)c(Cl)c1)N1CCCC1)OCO2 (stereo not drawn) -22.5%, COc1ccc(CC(=O)N(Cc2ccccc2)c2ccccc2)cc1S(=O)(=O)N1CCOCC1 13.5%, COc1ccc(N(CC(=O)Nc2cccc(N(C)S(C)(=O)=O)c2)S(=O)(=O)c2ccc(C)cc2)cc1 14.3%, CCc1nc(SCC(=O)N2c3ccccc3CC2C)c2c(C)c(C)sc2n1 (stereo not drawn) -10%, COc1ccc(/C=c2/sc3nc(-c4ccccc4)c(-c4ccccc4)n3c2=O)cc1 -25.7%, CCCCCn1c(=O)[nH]c2cc(C(=O)N3CCN(Cc4ccc5c(c4)OCO5)CC3)ccc2c1=O 34.6%, Cc1cc(Nc2nc3ccccc3nc2Cl)n(-c2ccc([N+](=O)[O-])cc2)n1 28.5%, Fc1ccc(F)c(CNc2ncnc3cc(Cl)ccc23)c1 8.3%, FC(F)(F)c1cc(Sc2ccccc2)nc(-c2ccccn2)n1 -4.1%, CCOc1cc(C=C(C(=O)OC)C(=O)OC)ccc1OCc1ccc([N+](=O)[O-])cc1 7.6%, CC1CCN(C(=O)c2ccc(S(=O)(=O)Cc3cccc(F)c3)c([N+](=O)[O-])c2)CC1 16.5%, Cc1ccc(S(=O)(=O)c2c(C(=O)c3ccccc3)cnc3cc4c(cc23)OCCO4)cc1 1.5%, O=C(/C=C/c1ccco1)NCC1COc2ccccc2O1 (stereo not drawn) -14.9%, Nc1ccc(S(=O)(=O)Nc2nccc(/C=C/c3cccc(Br)c3)n2)cc1 36.8%, Cc1ccccc1-c1nc(CS(=O)(=O)CC(=O)NCCc2ccccc2)c(C)o1 10%, CCC1C(=NO)C(CC)C(c2ccccc2)NC1c1ccccc1 (stereo not drawn) 32.5%, CCOc1ccccc1NC(=O)Nc1ccc(Cl)cc1 -53%, CCN1CCN(Cc2ccc(NC(=O)c3ccc(C)c(NC(=O)C(=O)c4c[nH]c5ccccc45)c3)cc2C(F)(F)F)CC1 26.4%, CC(C)n1c(CN(C)Cc2ccccc2)nc2c1c(=O)n(C)c(=O)n2C 38.7%, COc1ccc(NC(C)=O)cc1S(=O)(=O)Nc1ccc(OCc2ccccc2)cc1 33.1%, Cc1cc(NC(=O)CCS(=O)(=O)c2nc(-c3ccccc3)cc(C(F)(F)F)n2)no1 46.7%, O=[N+]([O-])c1ccc(O)c(Nc2ncnc3ccccc23)c1 4.9%, COc1ccccc1NC(=O)CSc1nnc(Cc2cccn2C)n1-c1ccc(F)cc1 -5.9%, CCC1CCCCN1S(=O)(=O)c1ccc(NC(=O)c2ccncc2)cc1 (stereo not drawn) 9.7%, Cc1cc(S(=O)(=O)NCc2ccncc2)c(C)cc1Br 22.7%, COc1cc(/C=C2/C(=O)NN(c3cccc(Cl)c3)C2=O)cc(Br)c1O 0.8%, CC(=O)NC(c1ccc(Cl)cc1Cl)c1ccc2cccnc2c1O (stereo not drawn) 15.6%, O=C(N/N=C/c1cccs1)c1n[nH]c2c1CCCC2 1.7%, COc1cccc(C(=O)Nc2sc3c(c2C(=O)O)CCCC3)c1 30.7%, COc1cc(C(=O)Nc2ccc(-c3nc4cc(C)ccc4o3)c(O)c2)cc(OC)c1OC 13.8%, Oc1c(N=NC(=S)Nc2ccccc2F)c2ccccc2n1Cc1ccccc1F 7.6%, Oc1c(CN2CCN(c3ccc(F)cc3)CC2)cc(Cl)c2cccnc12 17.1%, CS(=O)(=O)c1ccc(C(=O)OCc2nnc(-c3ccccc3)o2)cc1[N+](=O)[O-] 38.9%
